Values joined by “and” are separate entries in the source; they are usually repeats but may differ in a detail not shown here. Equal values may be shown once. Inconclusive results are not listed. Some structures have more than one record in an assay (separate samples or runs), and their calls can disagree. Active and inactive are the calls of the source. Rule for the calls: active = hit-call score of the fitted dose curve at least 0.9, where 1 is the maximum; inconclusive = response in the unintended direction; inactive = score below 0.9.

From PubChem BioAssay (EPA / NIEHS) come the findings set out here.

A short description of assay [1]: TOX21_p53_BLA_p3_viability: Viability Assessment in the Tox21 HCT-116 p53 Agonism Beta-lactamase Assay, Phase 3 (AID 2283593).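 Note: cells exposed to compound for 16 h before reading.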 Put shortly: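 HCT-116 cells (4000/well) rested 5 h at 37C, then got DMSO compounds by pin tool (217-fold dilution) for 16 h at 37C, 5% CO2. After the bla read, CellTiter-Glo was added and luminescence read at 30 min, room temperature.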

For assay [2], the target named is Cellular tumor antigen p53 (Homo sapiens) (UniProt P04637). Put plainly: TOX21_p53_BLA_p3_ratio: Tox21 HCT-116 p53 Agonism Beta-lactamase Assay, Ratio, Phase 3 (AID 2283596). The gist of the method:
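Cells were seeded at 4000/well, rested 5 h at 37C, then dosed with DMSO compound solutions (217-fold dilution) for 16 h. CCF4-AM substrate was loaded for 2 h at room temperature, and the 460/530 nm emission ratio was fitted for gain of signal versus DMSO.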

Assay [3] has the same target. Put plainly: TOX21_p53_BLA_p5_ratio: Tox21 HCT-116 p53 Agonism Beta-lactamase Assay, Ratio, Phase 5 (AID 2283599). Put shortly: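 HCT-116 cells carrying a p53-inducible beta-lactamase reporter were seeded at 4000 cells/well and dosed after 5 h with compound in DMSO (217-fold dilution). After 16 h at 37C, CCF4-AM substrate was added for 2 h, and the 460/530 nm emission ratio was scored as gain-of-signal versus DMSO.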

Assay [4] can be described thus: TOX21_p53_BLA_p5_viability: Viability Assessment in the Tox21 HCT-116 p53 Agonism Beta-lactamase Assay, Phase 5 (AID 2283600). Put shortly:
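Workflow: seed 4000 cells per well, wait 5 h, add compounds (DMSO, 217-fold dilution), incubate 16 h, load CCF4-AM 2 h, add CellTiter-Glo, read luminescence after 30 min.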

Assay [5] is described as follows: Tanguay_ZF_120hpf_MORT_legacy: (Legacy) Oregon State University Tanguay Lab 120 Hour Post-fertilization zebrafish Assay for Mortality (AID 2283633). The gist of the method: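 5D WT zebrafish, chorion removed 4 hpf; 1 embryo/well from 6 hpf; static exposure to 120 hpf, 28C, dark, sealed. Final DMSO 0.64%. Readout: binary mortality, brightfield, 24 + 120 hpf; DMSO as negative control.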

A short description of assay [6]: Tanguay_ZF_120hpf_YSE_legacy: (Legacy) Oregon State University Tanguay Lab 120 Hour Post-fertilization zebrafish Assay for Yolk Sac Edema (AID 2283634). Put shortly:
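Dechorionate (pronase, 4 hpf) → place one 6 hpf embryo per well → static compound exposure, sealed and foil-covered, 28C, to 120 hpf → record yolk sac edema as present or absent. Final DMSO 0.64%.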

Assay [7] in a line: Tanguay_ZF_120hpf_AXIS_legacy: (Legacy) Oregon State University Tanguay Lab 120 Hour Post-fertilization zebrafish Assay for Body Axis Malformation (AID 2283635). Put shortly:
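Chorion is removed with pronase at 4 hpf, then single 6 hpf embryos are dosed (final DMSO 0.64%) and held statically at 28C in sealed, foil-covered plates. At 120 hpf body axis malformation is recorded as present or absent.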

Assay [8] in a line: Tanguay_ZF_120hpf_EYE_legacy: (Legacy) Oregon State University Tanguay Lab 120 Hour Post-fertilization zebrafish Assay for Eye Malformation (AID 2283636). Put shortly: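 Static waterborne exposure of dechorionated zebrafish embryos (strain Tropical 5D), 6 to 120 hpf, sealed plates at 28C, 0.64% DMSO vehicle. Eye malformation is scored as a binary endpoint, with gain of signal analysed relative to DMSO.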

Assay [9] is described as follows: Tanguay_ZF_120hpf_SNOU_legacy: (Legacy) Oregon State University Tanguay Lab 120 Hour Post-fertilization zebrafish Assay for Snout Malformation (AID 2283637). Put shortly: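 Dechorionated zebrafish, individually housed from 6 hpf in covered, sealed wells at 28C with 0.64% DMSO vehicle, were examined at 120 hpf for snout malformation. Responses were binary and analysed positive-direction relative to DMSO.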

Assay [10] is described as follows: Tanguay_ZF_120hpf_JAW_legacy: (Legacy) Oregon State University Tanguay Lab 120 Hour Post-fertilization zebrafish Assay for Jaw Malformation (AID 2283638). Put shortly:
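Steps: dechorionate 4 hpf embryos (pronase); plate 1/well at 6 hpf; add test chemical, 0.64% DMSO final; seal, cover, hold at 28C statically to 120 hpf; score jaw defect presence/absence microscopically. Dead embryos not scored.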

Assay [11] can be described thus: Tanguay_ZF_120hpf_OTIC_legacy: (Legacy) Oregon State University Tanguay Lab 120 Hour Post-fertilization zebrafish Assay for Otic Vesicle Malformation (AID 2283639). Put shortly:
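Brightfield scoring at 120 hpf, binary present/absent; DMSO negative control, 5uM trimethyltin chloride positive control. Static exposure at 28C, final DMSO 0.64% (vol/vol). Dead embryos not scored for malformation.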

Assay [12] is described as follows: Tanguay_ZF_120hpf_PE_legacy: (Legacy) Oregon State University Tanguay Lab 120 Hour Post-fertilization zebrafish Assay for Pericardial Edema (AID 2283640). The gist of the method:
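Embryos from wild-type 5D adults were staged, then dosed in 0.64% DMSO. They were kept sealed in the dark at 28C until 120 hpf. Pericardial edema was then recorded as present or absent.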

Assay [13] can be described thus: Tanguay_ZF_120hpf_BRAI_legacy: (Legacy) Oregon State University Tanguay Lab 120 Hour Post-fertilization zebrafish Assay for Brain Malformation (AID 2283641). The gist of the method:
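Wild-type 5D larvae, static waterborne exposure to 120 hpf, 28C, 0.64% v/v DMSO. Brightfield scoring of brain defects, binary; dead embryos excluded. Positive ctrl 5uM trimethyltin chloride.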

A short description of assay [14]: Tanguay_ZF_120hpf_PFIN_legacy: (Legacy) Oregon State University Tanguay Lab 120 Hour Post-fertilization zebrafish Assay for Pectoral Fin Malformation (AID 2283648).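 Note: each larva judged yes or no for fin defect by brightfield with dead larvae skipped.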 The gist of the method: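 Scoring of pectoral fin malformation was binary, made at 120 hpf on larvae exposed statically from 6 hpf after enzymatic chorion removal. Activity was fitted upward relative to DMSO controls at 0.64% (vol/vol).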

Assay [15] can be described thus: Tanguay_ZF_120hpf_CFIN_legacy: (Legacy) Oregon State University Tanguay Lab 120 Hour Post-fertilization zebrafish Assay for Caudal Fin Malformation (AID 2283649). The gist of the method:
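Binary presence or absence of caudal fin malformation at 120 hpf, read by brightfield microscopy, with DMSO as baseline. Larvae came from 5D wild-type embryos exposed statically from 6 hpf at 28C after pronase dechorionation.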

The nature of assay [16]: Tanguay_ZF_120hpf_PIG_legacy: (Legacy) Oregon State University Tanguay Lab 120 Hour Post-fertilization zebrafish Assay for Pigmentation Malformation (AID 2283650). Put shortly:
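Endpoint is incidence of abnormal pigmentation at 120 hpf in dechorionated 5D zebrafish exposed singly from 6 hpf at 28C, DMSO vehicle at 0.64%. Embryos dying by 24 or 120 hpf are excluded from scoring.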

Assay [17] is described as follows: Tanguay_ZF_120hpf_CIRC_legacy: (Legacy) Oregon State University Tanguay Lab 120 Hour Post-fertilization zebrafish Assay for Circulatory Malformation (AID 2283651). Put shortly: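 Static exposure, 6–120 hpf, 28C, sealed and dark; one dechorionated 5D embryo/well; DMSO 0.64% v/v final. Binary circulation endpoint by brightfield; dead embryos not scored.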
The nature of assay [18]: TOX21_p53_BLA_p4_viability: Viability Assessment in the Tox21 HCT-116 p53 Agonism Beta-lactamase Assay, Phase 4 (AID 2283597).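 Note: hits lower the luminescence signal meaning cytotoxicity.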 Put shortly:
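Readout: ATP luminescence (CellTiter-Glo), measured 30 min after reagent addition at RT. The reagent followed a 2 h CCF4-AM incubation, and the cells had been exposed to compound for 16 h at 37C.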

Assay [19] has as its target Cellular tumor antigen p53 (Homo sapiens) (UniProt P04637). As to the kind of experiment: TOX21_p53_BLA_p4_ratio: Tox21 HCT-116 p53 Agonism Beta-lactamase Assay, Ratio, Phase 4 (AID 2283601). The gist of the method:
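HCT116 cells carrying an inducible beta-lactamase reporter were plated at 4000 cells/well, rested 5 h, then exposed to compounds in DMSO (217-fold dilution) for 16 h at 37C. CCF4-AM substrate was loaded 2 h at room temperature; 460/530 nm emission ratio scored gain-of-signal versus DMSO.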

Sequence of Cellular tumor antigen p53 (Homo sapiens) (P04637 whole entry, looked up): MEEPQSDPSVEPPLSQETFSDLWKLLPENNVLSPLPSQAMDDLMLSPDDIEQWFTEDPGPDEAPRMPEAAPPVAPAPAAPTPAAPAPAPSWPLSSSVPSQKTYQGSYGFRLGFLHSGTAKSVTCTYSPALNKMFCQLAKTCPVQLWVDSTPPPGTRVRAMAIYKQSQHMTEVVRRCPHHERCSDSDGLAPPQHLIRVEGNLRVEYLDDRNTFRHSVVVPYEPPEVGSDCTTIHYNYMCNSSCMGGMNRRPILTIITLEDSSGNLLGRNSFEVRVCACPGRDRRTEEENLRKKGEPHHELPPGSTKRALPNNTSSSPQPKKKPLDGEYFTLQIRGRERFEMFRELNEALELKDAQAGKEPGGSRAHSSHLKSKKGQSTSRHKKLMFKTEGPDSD

Turning to `CCC(=O)O[C@H]1CC[C@H]2[C@@H]3CCC4=CC(=O)CC[C@]4(C)[C@H]3CC[C@]12C`, the AC50 in assay [1] was 82 µM (active). Moreover, the result in assay [1], in assay [2], in [3], in assay [4], in assay [5] and in assay [6] was inactive. In addition, the outcome in assay [7], in [8], in assay [9], in assay [10], in [11] and in [12] was inactive. Further, the compound was classed as inactive in assay [13], in assay [14], in assay [15], in [16] and in assay [17].

`NS(=O)(=O)C(F)(F)C(F)(F)C(F)(F)C(F)(F)C(F)(F)C(F)(F)C(F)(F)C(F)(F)F`: the half-maximal activity concentration (AC50) in assay [1] is 46.1 µM (active); in [2], 47 µM (active); in [4] it was 46.1 µM (active); in [15], 4.88 µM (active). In addition, the result in assay [18], in [19], in assay [6], in assay [7], in assay [8] and in assay [9] was inactive. For the same compound, the compound was classed as inactive in assay [10], in [11], in assay [12], in assay [13], in [14] and in assay [16]. In assay [17], the compound was called inactive.

Regarding `Cc1ccc(O)c(C)c1`, the compound was called inactive in assay [1], in assay [2], in assay [18], in [4], in assay [19] and in assay [6]. The compound was classed as inactive in assay [7], in assay [8], in assay [9], in assay [10], in assay [11] and in assay [12]. The call in assay [13], in assay [14], in assay [15], in assay [16] and in assay [17] was inactive.

On to `Cc1cccc([N+](=O)[O-])c1`, for which the compound was classed as inactive in assay [1], in assay [2], in assay [18], in assay [4], in assay [19] and in assay [5]. Also, the compound was called inactive in assay [6], in assay [7], in assay [8], in assay [9], in assay [10] and in assay [11]. For the same compound, the call in assay [12], in assay [13], in [14], in assay [15] and in assay [16] was inactive.

Take `CCCCCCCCCC[N+](C)(C)CCCCCCCCCC`: the AC50 in assay [1] is 64 µM (active) and 27.4 µM (active); in assay [2], 74.3 µM (active) and 39.7 µM (active); in assay [18] it was 23.4 µM (active) and 21.1 µM (active); in assay [4], 23 µM (active); in [19], 26.8 µM (active) and 35 µM (active). Moreover, the outcome in assay [6], in assay [7], in assay [8], in [9], in assay [10] and in assay [11] was inactive. Further, the outcome in [12], in assay [13], in [14], in assay [15] and in assay [17] was inactive.

For the compound `O=C(NC(=O)c1c(F)cccc1F)Nc1cc(Cl)c(OC(F)(F)C(F)F)c(Cl)c1`, the compound was called inactive in assay [1], in assay [2], in assay [18], in [3], in assay [4] and in [19]. In addition, the outcome in assay [5], in assay [6], in [7], in assay [8], in assay [9] and in [10] was inactive. Further, the call in assay [11], in assay [12], in assay [13], in assay [14], in assay [15] and in assay [17] was inactive.

`Clc1ccc(C(c2ccccc2Cl)C(Cl)(Cl)Cl)cc1` (stereo not given): the AC50 in assay [1] was 26.1 µM (active) and 68.2 µM (active); in [2], 46.3 µM (active); in assay [18], 30.2 µM (active) and 62.2 µM (active); in [4], 72.2 µM (active); in assay [19] it was 48.7 µM (active) and 76.4 µM (active). In addition, the outcome in [2], in [4], in assay [6], in assay [7], in assay [9] and in assay [11] was inactive. Besides, the outcome in assay [12], in assay [13], in assay [14], in assay [15], in assay [16] and in [17] was inactive.
